Reference: PubChem BioAssay (NCI)
The panel holds about 83,000 compounds, 20% with a hit somewhere; the sample as a whole holds those more often.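 Percent growth is the endpoint: 0 to 100 indicates growth inhibition (40 means 60% inhibition), 0 means no net growth, and negative values indicate cell death.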 Activity calls are given as the source filed them. Rule for the calls: active = growth percent below 10; inactive = the rest.

Columns and labels:
Test in all cases: NCI-60 one-dose screen, 48 h (100 = growth as untreated, 0 = no growth, -100 = all killed)
Conditions in all cases: 10 µM unless noted
T-47D breast = system: T-47D breast
BT-549 breast = system: BT-549 breast
MDA-MB-435 melanoma = system: MDA-MB-435 melanoma
MCF7 breast = system: MCF7 breast
HCT-116 colon = system: HCT-116 colon
HCC-2998 colon = system: HCC-2998 colon
KM12 colon = system: KM12 colon
MDA-MB-468 breast = system: MDA-MB-468 breast
SW-620 colon = system: SW-620 colon

Measured: growth

N#Cc1c(-c2ccc(Cl)cc2)nc2n[nH]c(-c3ccc(Cl)cc3)c2c1-c1ccc(C(F)(F)F)cc1
active: T-47D breast -2.6% | BT-549 breast -40% | MDA-MB-435 melanoma -29.7% | MCF7 breast -4.6% | HCT-116 colon -63.3% | HCC-2998 colon -38.9% | KM12 colon -11% | MDA-MB-468 breast -45%

N#Cc1c(-c2ccccc2Cl)cc(-c2ccc3ccccc3c2)[nH]c1=O
active: T-47D breast -21.3% | BT-549 breast 3.43% | MDA-MB-468 breast 5.01%
inactive: MDA-MB-435 melanoma 61.7% | MCF7 breast 44.4% | HCT-116 colon 17.9% | HCC-2998 colon 49.1% | KM12 colon 74.4%

CC1=C(C(=O)OC(C)C)C(c2cccc(O)c2)NC(=S)N1 (configuration not stated)
inactive: T-47D breast 93.7% | BT-549 breast 127% | MDA-MB-435 melanoma 104% | MCF7 breast 90.6% | HCT-116 colon 102% | HCC-2998 colon 105% | KM12 colon 106% | MDA-MB-468 breast 92%

COc1ccc(C(=O)/C=C/c2cccc(Br)c2)cc1S(N)(=O)=O
active: T-47D breast -71.4% | MDA-MB-435 melanoma -5.65% | SW-620 colon -19.8% | MCF7 breast -77.2% | HCT-116 colon -99.2% | HCC-2998 colon -92.8% | KM12 colon -62.8% | MDA-MB-468 breast -53.9%

COc1ccccc1/C=C/C(=O)c1ccc(OC)c(S(N)(=O)=O)c1
inactive: T-47D breast 17% | MDA-MB-435 melanoma 27.2% | SW-620 colon 20.5% | HCC-2998 colon 29.5% | MDA-MB-468 breast 20.7%
active: MCF7 breast 8.25% | HCT-116 colon 5% | KM12 colon 6.73%

COc1ccc(C(=O)/C=C/c2c(F)cccc2Cl)cc1S(N)(=O)=O
active: T-47D breast -5.64% | MDA-MB-435 melanoma 6.73% | SW-620 colon 4.6% | MCF7 breast -4.58% | HCT-116 colon -89.6% | HCC-2998 colon -46.2% | KM12 colon -41.1% | MDA-MB-468 breast -3.57%

C=C1CCC2C3(C)COC(c4ccccc4)OC3CCC2(C)C1CC(NCc1ccccc1)C1=CCOC1=O (configuration not stated)
inactive: T-47D breast 63.6% | MDA-MB-435 melanoma 85% | SW-620 colon 89.8% | MCF7 breast 70.2% | HCT-116 colon 69% | HCC-2998 colon 81.2% | KM12 colon 85.6% | MDA-MB-468 breast 49.3%

Cc1cc(N=C2NC(=O)CS2)n[nH]1
inactive: T-47D breast 101% | MDA-MB-435 melanoma 113% | SW-620 colon 103% | HCT-116 colon 103% | HCC-2998 colon 112% | KM12 colon 101% | MDA-MB-468 breast 114%
active: MCF7 breast -92.2%

CN1CCN(/C(=N\c2sc(-c3ccccc3)nc2-c2ccccc2)c2ccccc2)CC1
inactive: T-47D breast 76.2% | MDA-MB-435 melanoma 79.7% | SW-620 colon 79.5% | MCF7 breast 75.1% | HCT-116 colon 54.4% | HCC-2998 colon 77.5% | KM12 colon 24.5% | MDA-MB-468 breast 71.6%

O=C(NNc1nc2cc(F)ccc2n2c(CN3CC4CNCC4C3)ccc12)c1ccncn1 (configuration not stated)
inactive: T-47D breast 12.4% | MDA-MB-435 melanoma 32.1% | SW-620 colon 31.3% | MCF7 breast 14.7% | HCT-116 colon 14.7% | HCC-2998 colon 56.7% | KM12 colon 27.9%
active: MDA-MB-468 breast -3.86%

Cc1cc2nc3c4ccccc4n(CCNCCN(C)C)c3nc2cc1C
active: MDA-MB-435 melanoma 8.22% | SW-620 colon -19.6% | MCF7 breast -28.8% | HCT-116 colon -57.8% | HCC-2998 colon -56.7% | MDA-MB-468 breast -54.4%
inactive: T-47D breast 52.2% | KM12 colon 27.4%

CN1CCN(c2ccc3c(c2)nc(NNC(=O)c2cnccn2)c2cccn23)CC1
active: T-47D breast -55.6% | MDA-MB-435 melanoma 5.71% | SW-620 colon 9.85% | MCF7 breast -39.1% | HCT-116 colon -52.1% | HCC-2998 colon -44.5% | KM12 colon 1.89% | MDA-MB-468 breast -42.2%

O=C(COc1ccc(NC(=O)Nc2ccc(Cl)c(Cl)c2)cc1)N=Nc1c(O)[nH]c2ccc([N+](=O)[O-])cc12
inactive: T-47D breast 66% | MDA-MB-435 melanoma 59.5% | SW-620 colon 15.9% | MCF7 breast 30.6% | HCT-116 colon 11.3% | HCC-2998 colon 82.6% | KM12 colon 42.2% | MDA-MB-468 breast 32.6%

COc1ccc(C2=NN(c3ccccc3)C(c3ccc(OCc4ccccc4)c(OC)c3)C2)cc1OC (configuration not stated)
inactive: T-47D breast 89.4% | MDA-MB-435 melanoma 105% | SW-620 colon 101% | MCF7 breast 84.8% | HCT-116 colon 85.9% | HCC-2998 colon 117% | KM12 colon 91.8% | MDA-MB-468 breast 105%

COc1c(F)ccc(C(=O)Nc2ccc3nc(NC(=O)C4CCCN(S(=O)(=O)c5ccc(Br)s5)C4)sc3c2)c1F (configuration not stated)
inactive: T-47D breast 53.1% | MDA-MB-435 melanoma 84.1% | SW-620 colon 100% | MCF7 breast 53.8% | HCT-116 colon 65.4% | HCC-2998 colon 98.7% | KM12 colon 75% | MDA-MB-468 breast 83.7%

COc1ccc(C(=O)Nc2n[nH]c(Nc3ccccc3)c2C#N)cc1
inactive: T-47D breast 113% | MDA-MB-435 melanoma 118% | SW-620 colon 102% | MCF7 breast 94.8% | HCT-116 colon 105% | HCC-2998 colon 120% | KM12 colon 112% | MDA-MB-468 breast 112%

COc1ccc(-c2nnc3ccc(N/N=C/c4ccc(C)cc4)nn23)cc1
inactive: T-47D breast 76% | MDA-MB-435 melanoma 64.7% | SW-620 colon 92.1% | MCF7 breast 57.2% | HCT-116 colon 78.8% | HCC-2998 colon 79.1% | KM12 colon 68.1% | MDA-MB-468 breast 89.4%

C=C1CC[C@@H]2[C@]3(C)COC(c4ccco4)O[C@@H]3CC[C@@]2(C)[C@@H]1C/C=C1/C(=O)OCC1OC(C)=O (some centres not stated)
inactive: T-47D breast 45.5% | MDA-MB-435 melanoma 31.9% | MCF7 breast 13.4% | HCC-2998 colon 31.8% | KM12 colon 52.4%
active: SW-620 colon -8.09% | HCT-116 colon -52% | MDA-MB-468 breast -2.37%

O=C(NNc1nc2cc(F)ccc2n2c(CN3CCCCC3)ccc12)c1cnccn1
active: T-47D breast -61.5% | MDA-MB-435 melanoma -46.3% | SW-620 colon 2.86% | MCF7 breast -55.9% | HCT-116 colon -86.9% | HCC-2998 colon -65.2% | KM12 colon -29.8% | MDA-MB-468 breast -62.8%

COc1cccc(/C=C/C(=O)c2ccc(OC)c(S(N)(=O)=O)c2)c1
inactive: T-47D breast 21% | MDA-MB-435 melanoma 34.1% | HCC-2998 colon 29.7% | MDA-MB-468 breast 20%
active: SW-620 colon 8.39% | MCF7 breast 7.97% | HCT-116 colon -73.8% | KM12 colon -41.6%

NC(=S)Nc1cccc(NC(N)=S)c1
inactive: T-47D breast 86.8% | MDA-MB-435 melanoma 97.3% | SW-620 colon 107% | MCF7 breast 91.7% | HCT-116 colon 107% | HCC-2998 colon 117% | KM12 colon 87.6% | MDA-MB-468 breast 86.5%

CC(C)CSc1nc(NCCc2c[nH]c3ccccc23)c(C#N)c(-c2ccc(Cl)cc2)n1
inactive: T-47D breast 31.7% | MDA-MB-435 melanoma 72.5% | SW-620 colon 24.9% | MCF7 breast 16.4% | HCT-116 colon 19.5% | HCC-2998 colon 52.3% | KM12 colon 35.1% | MDA-MB-468 breast 53.9%

C/C(=N\Nc1ccc(S(N)(=O)=O)cc1)c1ccc(N=Nc2c(Nc3ccccc3)[nH][nH]c2=O)cc1
inactive: SW-620 colon 18.1%
active: T-47D breast -30.8% | MDA-MB-435 melanoma -13.6% | MCF7 breast -31.2% | HCT-116 colon 0.299% | HCC-2998 colon -24.6% | KM12 colon 3.69% | MDA-MB-468 breast -35.6%

CN(C)c1ccnc(CNCCSC2(c3ccc(C(F)(F)F)cc3)c3ccccc3C=Cc3ccccc32)c1
active: T-47D breast -60.8% | MDA-MB-435 melanoma -78.3% | SW-620 colon -82.8% | MCF7 breast -89.2% | HCT-116 colon -37.8% | HCC-2998 colon -93.9% | KM12 colon -31.5% | MDA-MB-468 breast -57.7%

COc1ccc(C(=O)/C=C/c2cccnc2)cc1S(N)(=O)=O
inactive: T-47D breast 16.9% | MDA-MB-435 melanoma 73.5% | SW-620 colon 13.2% | HCC-2998 colon 77.3% | MDA-MB-468 breast 20.5%
active: MCF7 breast 7.45% | HCT-116 colon -18.1% | KM12 colon 1.84%

Cc1cnc(C(=O)NNc2nc3cc(F)ccc3n3c(C(=O)N4CC5CC(C4)N5)ccc23)cn1
inactive: T-47D breast 32.1% | MDA-MB-435 melanoma 45.4% | SW-620 colon 32% | MCF7 breast 18.7% | HCT-116 colon 17.5% | HCC-2998 colon 58.7% | KM12 colon 39.8% | MDA-MB-468 breast 13.8%

COc1ccc(C(=O)/C=C/c2ccccc2Br)cc1S(N)(=O)=O
inactive: MDA-MB-435 melanoma 23.4%
active: T-47D breast -5.31% | SW-620 colon -45.7% | MCF7 breast -70.5% | HCT-116 colon -97% | HCC-2998 colon -65.6% | KM12 colon -71% | MDA-MB-468 breast -60.3%

O=C(Cn1c(/C=C/c2cccc([N+](=O)[O-])c2)nc2ccccc2c1=O)Nc1ccccc1
inactive: T-47D breast 82.6% | MDA-MB-435 melanoma 94.3% | SW-620 colon 91.2% | MCF7 breast 42.2% | HCT-116 colon 57.6% | HCC-2998 colon 120% | KM12 colon 74.6% | MDA-MB-468 breast 98.9%

COc1ccc(C(=O)/C=C/c2cccc(Cl)c2Cl)cc1S(N)(=O)=O
active: T-47D breast -17.3% | SW-620 colon -47.3% | MCF7 breast -39.7% | HCT-116 colon -98% | HCC-2998 colon -48.5% | KM12 colon -62.3% | MDA-MB-468 breast -16.4%
inactive: MDA-MB-435 melanoma 14.3%
